Artemis inh = inhibitors of human Artemis endonuclease activity; Q96SD1; inhibition, % at 10 µM; recombinant Artemis, quenched FAM hairpin cleavage fluorescence; AID 686954; hit rate 0.78% among 30,000;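 active = at 10 µM dose, at least 30% inhibition, measured as corrected fluorescence normalized to stimulator and neutral control wells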
Target sequence (Q96SD1 whole entry, looked up): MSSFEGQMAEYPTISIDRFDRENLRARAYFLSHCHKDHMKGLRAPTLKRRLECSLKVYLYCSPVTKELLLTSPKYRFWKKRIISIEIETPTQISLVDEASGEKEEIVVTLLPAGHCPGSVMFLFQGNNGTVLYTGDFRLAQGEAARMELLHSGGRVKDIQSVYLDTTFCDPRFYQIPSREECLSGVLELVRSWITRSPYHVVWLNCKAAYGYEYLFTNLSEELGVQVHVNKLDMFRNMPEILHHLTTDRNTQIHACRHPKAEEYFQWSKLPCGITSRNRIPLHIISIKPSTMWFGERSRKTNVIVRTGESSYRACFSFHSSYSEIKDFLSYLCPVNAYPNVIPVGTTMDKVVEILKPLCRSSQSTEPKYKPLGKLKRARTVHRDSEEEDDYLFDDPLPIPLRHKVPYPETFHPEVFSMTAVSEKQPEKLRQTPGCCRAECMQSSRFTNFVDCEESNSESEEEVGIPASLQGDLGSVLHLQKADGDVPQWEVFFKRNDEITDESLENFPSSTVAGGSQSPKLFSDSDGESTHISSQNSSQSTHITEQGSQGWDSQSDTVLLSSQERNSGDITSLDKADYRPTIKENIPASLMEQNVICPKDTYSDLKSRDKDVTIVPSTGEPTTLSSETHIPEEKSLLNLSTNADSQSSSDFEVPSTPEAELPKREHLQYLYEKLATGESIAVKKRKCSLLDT
* marks the source's active call; other numbers are inactive results. Many of the other results were omitted from the sample, so hits are more common in it than they were.

SMILES	Artemis inh
Cc1cc(NS(=O)(=O)c2ccc(NC(=O)CCc3ccccc3)cc2)no1	2
CCOc1ccccc1N1CCN(C(=O)C(F)(F)F)CC1	-4
O=C(Cc1cn2ccsc2n1)OCc1ccccc1	-6
CCOc1ccc(S(=O)(=O)N(CC(=O)N/N=C/c2ccc(-c3ccc([N+](=O)[O-])cc3)o2)c2ccccc2)cc1	27
Nc1cc(C(=O)O)ccc1Nc1ccc(F)c(F)c1	1
COc1cccc(/C=N/Nc2nn3cnnc3c3ccccc23)c1O	35*
Cc1cc(C(=O)NNC(=S)NC(C)c2ccccc2)c2ccccc2n1 (stereo not given)	5
COc1ccc(NC(=O)C2=C(C)Nc3ncnn3C2c2ccccc2C(F)(F)F)c(OC)c1 (stereo not given)	-5
Cc1ccc(Nc2nc(N)nc(CN3CCCCCC3)n2)cc1	40*
CCOc1ccc2nc(SCC(=O)Nc3cc4c(cc3C(C)=O)OCO4)[nH]c2c1	2
CSc1nc2ccc(NS(=O)(=O)c3ccc4c(c3)OCCO4)cc2s1	34*
CC(C)(C)Nc1nc(NN)nc(NC(C)(C)C)n1	43*
COc1ccc(OC)c(NC(=O)C2COc3ccccc3O2)c1 (stereo not given)	-1
Cc1sc(NC(=O)C2CCCCC2C(=O)O)c(C(N)=O)c1-c1ccccc1 (stereo not given)	2
N#Cc1c(NC(=O)CCn2cnc3ccccc3c2=O)oc(-c2ccccc2)c1-c1ccccc1	8
C=CCSc1nnc(-c2ccccc2N=Cc2c(C)[nH]n(-c3ccccc3)c2=O)c(=O)[nH]1	-2
COC(=O)c1ccc(CSc2nc3ccc(C)cc3[nH]2)o1	1
Cc1nc(NC(C)C)c2cnn(CCc3ccccc3)c2n1	1
O=C(Nc1nc(-c2ccccn2)cs1)c1ncc(Cl)c(Cl)c1Cl	23
NC(=O)Cn1nnc(-c2ccccc2NC(=O)c2cnccn2)n1	1
O=C(NNc1c2ccccc2nc2ccccc12)c1ccc(O)cc1O	38*
CCn1c(=O)c(C(=O)Nc2nc3ccccc3[nH]2)c(O)c2ccccc21	50*
CCCCCOc1ccc(C2C(C(C)=O)=C(C)Nc3ncnn32)cc1OC (stereo not given)	2
CCN1CCn2c3c(c4cc(Br)ccc42)CCCC31 (stereo not given)	-10
O=c1cc2c(nn1Cc1ccccc1Cl)-c1ccccc1CC2	11
SMILES	Artemis inh
CCOC(=O)CSc1nnnn1-c1cc(OC)c(Cl)cc1OC	-13
CC(=O)OCCCCON1C(=O)c2ccccc2C1=O	6
O=c1c2c(-c3ccco3)csc2nc(SCc2cn3cccnc3n2)n1-c1ccccc1	31*
O=C1CC(c2ccccc2)n2nc(N3C(=O)c4ccccc4C3=O)nc2N1 (stereo not given)	4
Cc1cccc(Oc2ncc(-c3ccc(Cl)cc3)cn2)c1	-14
Cc1cccc2cc(CN(Cc3cccs3)C3(c4nnnn4C4CCCC4)CCCC3)c(=O)[nH]c12	8
Brc1ccccc1C1=Nn2c(nnc2-c2ccccc2)SC1	6
C=CCn1c(CNc2ccc(C)cc2)nnc1SCC(=O)N/N=C/c1ccc(O)cc1	9
Cc1ccc(S(=O)(=O)NC(=O)c2cc(C)n(CCCn3ccnc3)c2C)cc1	0
CCOC(=O)CN1C(=O)C2Cc3ccccc3CN2C1=S (stereo not given)	-2
O=C(Nc1ccccc1F)c1ccc(-n2cncn2)nc1	-6
O=C(Cc1cn2ccsc2n1)Nc1nc2c(s1)CN(Cc1ccccc1)CC2	57*
CCCc1cc2c(cc1NC(=O)c1ccc(C)cc1)OCO2	-2
CCN1CCc2c(sc(NC(=S)NC(=O)c3ccccc3)c2C#N)C1	1
COCCNC(=O)c1c(N)n(CCC2=CCCCC2)c2nc3ccccc3nc12	11
Cc1cc(C)c(C)c(S(=O)(=O)N2C(=S)NC(=O)C2C(C)C)c1C (stereo not given)	7
CC(C)CCNC(=O)C(c1cccnc1)N(Cc1ccccc1)C(=O)Cn1nnc2ccccc21 (stereo not given)	1
CNC(=O)c1cc2cc(Cl)cc(OC)c2oc1=O	-2
COc1ccc(C(=O)c2c(C(F)(F)F)oc3c2C(=O)c2ccccc2C3=O)cc1	28
Cn1c(NC(=O)c2ccc(Br)o2)cc(=O)n(C)c1=O	6
CC(C)C(C(=O)O)N1C(=O)/C(=C/C=C/c2ccco2)SC1=S (stereo not given)	39*
O=C(Nc1cccc2nsnc12)c1ccc(-c2cccc(Cl)c2)o1	46*
S=c1[nH]nc(-c2ccccc2)o1	2
COc1ccc(O)c(/C=N/Nc2nc(Nc3ccccc3)nc(-n3nc(C)cc3C)n2)c1	102*
CCOc1ccccc1C1C(C(=O)Nc2ccccc2OC)=C(C)Nc2nnnn21 (stereo not given)	3
SMILES	Artemis inh
CCn1c(SCC(=O)c2ccc(O)c(O)c2)nnc1-c1ccccc1	13
O=C(NC1CCCCCC1)C1CCCN(S(=O)(=O)c2cccs2)C1 (stereo not given)	5
COC(=O)Cn1ncn2cccc2c1=O	0
CCOc1ccc(CCNS(=O)(=O)c2cnc[nH]2)cc1OCC	6
CCOc1ccc2nc(NC(=O)C3CCCN(S(=O)(=O)c4cccs4)C3)sc2c1 (stereo not given)	34*
Clc1ccc(CSc2nnnn2-c2ccc3c(c2)OCO3)c(Cl)c1	10
Nc1nc(CSCCO)nc(Nc2ccccc2)n1	-3
O=C(Nc1ccccc1)N(C1=NCCC1)c1ccc(OC(F)F)cc1	11
Cc1ccc(NC(=O)N2C(=O)C3(OCCO3)c3ccccc32)cc1	2
O=C(CSc1nnc(-c2cccnc2)n1Cc1ccccc1)NCc1ccccc1	2
Cc1cc(Nc2nc3ccccc3[nH]c2=O)n(-c2ccccc2)n1	4
N#Cc1c(N)n(CCNC(=O)c2ccc(Cl)cc2)c2nc3ccccc3nc12	0
CC(C)c1ccc(Nc2nc(NCc3ccco3)nc(N3CCOCC3)n2)cc1	21
COc1ccc(NC(=S)Nc2ccc(OCc3ccccc3)cc2)cc1OC	-3
Cc1ccc(N(CC(=O)N/N=C/c2cccs2)S(C)(=O)=O)cc1Cl	-5
CCn1c(=O)c(C(=O)Nn2c(C)nc3ccccc3c2=O)c(O)c2ccccc21	12
O=C(Cn1cnc2c(cnn2-c2ccc(F)cc2)c1=O)NCC1CCCO1 (stereo not given)	33*
CC1=C(C(=O)N2CCCCC2)C(c2cccs2)C2=C(CCCC2=O)N1 (stereo not given)	-10
N=c1c(C(=O)NCc2ccc(F)cc2)cc2c(=O)n3ccccc3nc2n1Cc1ccco1	29
COC(=O)CCCCCNc1ccc(C(=O)OC)cc1N	8
CCOC(=O)C1=C(O)CSC1=Nc1ccccc1	-2
Cc1ccc(CNC(=O)c2cc3c(=O)n4ccccc4nc3n(Cc3ccco3)c2=N)cc1	41*
Cc1cc(=O)n2[nH]c(-c3ccc(Cl)cc3)cc2n1	-1
Cc1cc(C)n(-c2nc(NCC(C)O)c3c4c(sc3n2)CCCC4)n1 (stereo not given)	39*
Cc1cc(C)c(S(C)(=O)=O)c(Sc2ccc(Cl)cc2)n1	2
SMILES	Artemis inh
CCC(CC)C(=O)Nc1ccc(Cl)c(Cl)c1	-4
CCOc1ccccc1NC(=O)CCN1CCN(S(=O)(=O)c2ccc(Br)cc2)CC1	-8
Cc1cc(/C=N/n2cnnc2)c(C)n1-c1ccc(OCc2ccc(Cl)cc2Cl)cc1	42*
C=CCn1c(N)c(C(=O)OCCC)c2nc3ccccc3nc21	40*
O=C(N/N=C/c1ccco1)c1cc(-c2ccc3ccccc3c2)n[nH]1	23
Fc1ccccc1CSc1nc2ccccc2[nH]1	12
CCN1CCc2nc(NC(=O)C(c3ccccc3)c3ccccc3)sc2C1	49*
Cc1cc(OCC(=O)Nc2ccc(N3CCCC3)cc2)cc(C)c1Cl	66*
O=C1CN(C(=O)CSc2nnc(C3CC3)n2-c2ccccc2)c2ccccc2N1	11
C=CCOC(=O)C1=C(C)NC(SC)=C(C#N)C1c1ccc(OCC)cc1 (stereo not given)	0
Clc1ccc(-c2cn3nc4c(nc3n2)CCCC4)cc1	37*
BrC(=C\c1ccccc1)/C=N/N1CCN(c2ccccn2)CC1	-1
N#CC1=C(N)Oc2cc(Nc3ccccc3)ccc2C1c1ccncc1 (stereo not given)	10

Screening data: PubChem BioAssay, Sanford-Burnham Center for Chemical Genomics
